Inconclusive results are not listed. The source made the active and inactive calls. Calls follow the shape of the dose curve; as a rule, active = well fitted inhibition curve with a large enough effect; inconclusive = small, poorly fitted or top-dose-only effect; inactive = no such curve, though single readings can be large or run the other way.
Each compound was assayed against Tumor susceptibility gene 101 protein (Homo sapiens) (UniProt Q99816) (assay: qHTS Assay for Iinhibitors of HIV-1 Budding by Blocking the Interaction of PTAP/TSG101: Hit Validation in TR assay). Conditions: Tsg101 binding domain + Texas Red-labeled PTAP peptide, fluorescence polarization, 20 min; series mostly up to 57.5 µM; activity change, negative = inhibition: at the top concentration.
From the text: Stages of the HIV-1 replication cycle, specifically virus assembly and release, provide underexploited targets for the development of novel antiviral inhibitors. The late stages of HIV-1 replication are mediated by the Gag precursor protein, Pr55Gag. Expression of Pr55Gag is both necessary and sufficient for the production of virus-like particles from Gag-expressing cells. The Gag protein hijacks key host proteins involved in endocytic machinery of the host cell to promote endosomal processing and viral budding. The budding process requires a direct interaction between a […] (PTAP) motif in the p6 domain of Gag and the cellular endosomal sorting protein known as Tsg101. In this way, the Gag PTAP motif promotes the host cells to recruit viral particles to the plasma membrane where the new viral particles are released, effectively turning the host cells into viral factories. A fluorescence anisotropy assay has been developed to quantitatively measure the PTAP-Tsg101 interaction which can be used to screen for inhibitors of this interaction.
This hit validation assay is similar to the primary assay but uses the Texas Red label instead of FITC.
NIH Molecular Libraries Probe Production Network [MLPCN]
NIH Chemical Genomics Center [NCGC]
PI Name: Dr. Eric Freed, NCI
Two uL of the Tsg101 binding domain in buffer (10 mM HEPES pH 7.5; 0.15 M NaCl, 0.01% Tween 20; 3 mM EDTA;0.1 mM TCEP) was dispensed into Greiner black MB 1536-well plates (final concentration 10 uM). Then, 23 nL of compounds or DMSO were delivered to each well using a pin tool. Finally, 2 uL of a TR-labeled peptide containing the PTAP motif (1) in the same buffer was dispensed (50 nM final concentration) and the binding was allowed to proceed for 20 min. at r.t. Fluorescent polarization was determined using TR excitation and polarized emission filters on a Perkin Elmer Viewlux.
Keywords: Tsg101, PTAP, Gag, HIV, fluorescent polarization, MLSMR, MLPCN, NIH Roadmap, qHTS, NCGC
% is scaled to controls: 0 for no effect and ±100 for the full control effect; potency is read from the fitted curve at half-maximal effect.

Sequence of Tumor susceptibility gene 101 protein (Homo sapiens) (Q99816 whole entry, looked up, the tested form may be a part): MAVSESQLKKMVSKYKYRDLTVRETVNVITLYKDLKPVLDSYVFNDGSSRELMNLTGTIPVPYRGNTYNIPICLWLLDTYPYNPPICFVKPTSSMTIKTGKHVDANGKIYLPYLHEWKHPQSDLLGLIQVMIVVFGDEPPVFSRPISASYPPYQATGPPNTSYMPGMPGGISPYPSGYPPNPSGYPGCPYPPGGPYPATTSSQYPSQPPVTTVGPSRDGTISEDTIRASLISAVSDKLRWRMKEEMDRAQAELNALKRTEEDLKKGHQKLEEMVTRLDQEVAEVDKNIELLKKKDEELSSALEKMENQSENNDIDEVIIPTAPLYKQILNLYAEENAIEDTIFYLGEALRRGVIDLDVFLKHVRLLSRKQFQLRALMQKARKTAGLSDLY

SMILES | activity change, negative = inhibition | Potency
COc1ccc(-c2onc3ccc(C(C)=O)cc23)cc1 | -8.57% (inactive) | 
COc1cc(OC)c(-c2cc(C(=O)O)ccc2OC)c(OC)c1 | -8.83% (inactive) | 
CSC1=NSC2=NC(=O)/C(=C/c3coc4ccccc4c3=O)C(=N)N12 | -61.3% (inactive) | 
C=CCOn1c(=O)c(-c2cc3ccccc3o2)[n+]([O-])c2ccccc21 | -8.7% (inactive) | 
CCN(CC)S(=O)(=O)c1ccc(C(=O)OCCN2C(=O)c3cccc4c(N5CCOCC5)ccc(c34)C2=O)cc1 | 9.03% (inactive) | 
CCN(CC)c1ccc2cc(C(=O)NNC(=O)c3ccc(S(=O)(=O)N4CCCCC4)cc3)c(=O)oc2c1 | 9.6% (inactive) | 
O=C(NCc1cccc(F)c1)c1cccc2c1C(=O)c1ccc(N3CCCC3)cc1S2(=O)=O | 33.2% (inactive) | 
CCCCOc1ccc(C2OC34CCCCC3C(C#N)(C#N)C2(C#N)C(=N)O4)cc1 (stereo not given) | -11.2% (inactive) | 
O=c1c(/C=C(\O)c2ccccc2)nc2ccccc2n1-c1ccccc1 | 10.3% (inactive) | 
Cc1ccc(Nc2ccc([N+](=O)[O-])ccc2=O)cc1 | -6.67% (inactive) | 
COC(=O)C[C@H]1c2cc(F)ccc2S(=O)(=O)N1c1ccccc1 | -24.1% (inactive) | 
CCN1CC=C2C(C#N)=C(N)C(C#N)(C#N)C(CCc3ccccc3)C2C1 (stereo not given) |  | 11.6 µM (active)
COc1ccc2nc3ccccc3nc2c1NC(=O)c1ccc(Cl)cc1Cl | -19.7% (inactive) | 
CN1CCc2c(sc(NC(=O)CSc3ccc(F)cc3)c2-c2nc3ccccc3s2)C1 | -9.11% (inactive) | 
O=Cc1nccc2ccccc12 | 395% (inactive) | 
Fc1ccc(C2=CC(c3ccco3)n3ncnc3N2)cc1 (stereo not given) | -25.3% (inactive) | 
O=C(O)[C@@H]1[C@H]2C[C@H]3c4[nH]c5ccccc5c4CCN3C[C@@H]2CC[C@@H]1O |  | 13 µM (active)
COc1ncnc2c1NC1=C(S2)C(=NCCC(=O)O)CC(C)(C)C1 | -7.13% (inactive) | 
O=C(CN1C(=O)c2ccccc2S1(=O)=O)Nc1ncc(Cl)cc1Cl | 24.7% (inactive) | 
c1ccc(-c2cnn3c(-c4ccccc4)c(-c4ccccc4)nc3n2)cc1 | 50.1% (inactive) | 

SMILES | activity change, negative = inhibition | Potency
Oc1[nH]c2ccccc2c1N=Nc1ccccc1 | 8.43% (inactive) | 
Cc1cc[n+](-c2[nH]c(=O)sc2/C=N/NC([S-])=Nc2ccccc2)cc1C | -16.8% (inactive) | 
CCN(CC)c1ccc2cc(S(=O)(=O)c3ccc(Cl)cc3)c(=O)oc2c1 | -14.2% (inactive) | 
NC(=O)CSc1nc2c(sc3ccccc32)c(=O)n1CCCC(=O)NCC1CCCO1 (stereo not given) | -27.5% (inactive) | 
O=C1c2ccccc2S(=O)(=O)c2cc(N3CCN(C(=O)c4ccccc4)CC3)ccc21 | 5.28% (inactive) | 
COc1ccc(-c2cc(C(F)(F)F)c3c(N)c(C(=O)NCCSC)sc3n2)cc1 | -20.5% (inactive) | 
CC1CCN(c2ccc3c(c2)S(=O)(=O)c2ccccc2C3=O)CC1 | -17.4% (inactive) | 
O=C(NCc1cccc(C(F)(F)F)c1)c1cccc2c1C(=O)c1ccc(N3CCC(Cc4ccccc4)CC3)cc1S2(=O)=O | -7.43% (inactive) | 
Cc1cc2nc3c(=O)n(CCc4ccccc4)c(=O)[nH]c3nc2cc1N | -0.59% (inactive) | 
O=c1oc2cc(O)ccc2cc1-c1nc2c(s1)CCc1ccccc1-2 | -8.4% (inactive) | 
CCn1c(C)cc(C=C2C(=O)c3ccccc3C2=O)c1C | -23.1% (inactive) | 
Cc1c2ccccc2nc2c(F)c(NC(C)C)c(F)c(F)c12 | 60.3% (inactive) | 
Cc1cccc(N2C(=O)c3cccc4c(N(C)CCO)ccc(c34)C2=O)c1 | -10.9% (inactive) | 
O=C1c2cccc3c([N+](=O)[O-])ccc(c23)C(=O)N1c1ccc(Cl)cn1 | -5.67% (inactive) | 
CCCN1CCN(S(=O)(=O)c2cn(C)nc2C)CC1 | -28.3% (inactive) | 
CCn1c(/C=C/c2cc[n+](C)cc2)nc2ccccc21 | -15.3% (inactive) | 
O=S(=O)([N-]c1nc2ccccc2nc1-[n+]1ccc(-c2ccncc2)cc1)c1ccccc1 | -18.2% (inactive) | 
CCc1cccc2cc3c(N)c(C(=O)Nc4ccc(S(=O)(=O)N5CCCC5)cc4)sc3nc12 | -58.6% (inactive) | 
CCCn1nc(-c2ccccc2)c2nc3ccccc3nc21 | 11.5% (inactive) | 
CC1(C)CC(=O)C2=C(C1)OC(N)=C(C#N)[C@@H]2c1ccccc1[N+](=O)[O-] | -8.7% (inactive) | 

From PubChem BioAssay AID651599 (National Center for Advancing Translational Sciences (NCATS), 2012)
